In all, about 330,000 compounds went through this assay and about 5,800 (1.8%) were called active.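 Rule for the calls: active = inhibition above about 50% at the single tested dose (limit read from the data); inactive = the rest.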 The entries come from a sample that favours actives as a whole.
target: Sentrin-specific protease 6 (Homo sapiens) (UniProt Q9GZR1); experiment: inhibition of human SENP6 catalytic domain – biochemical, luminescence, uHTS, primary screen (AID 2599); conditions: Recombinant SENP6 catalytic domain, aminoluciferin luminescence; at 10 µM; stronger effect = higher value;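 note: plate controls were DMSO wells with enzyme for no effect and DMSO wells lacking enzyme for full effect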
Sequence (Q9GZR1 628-1112 limits assumed): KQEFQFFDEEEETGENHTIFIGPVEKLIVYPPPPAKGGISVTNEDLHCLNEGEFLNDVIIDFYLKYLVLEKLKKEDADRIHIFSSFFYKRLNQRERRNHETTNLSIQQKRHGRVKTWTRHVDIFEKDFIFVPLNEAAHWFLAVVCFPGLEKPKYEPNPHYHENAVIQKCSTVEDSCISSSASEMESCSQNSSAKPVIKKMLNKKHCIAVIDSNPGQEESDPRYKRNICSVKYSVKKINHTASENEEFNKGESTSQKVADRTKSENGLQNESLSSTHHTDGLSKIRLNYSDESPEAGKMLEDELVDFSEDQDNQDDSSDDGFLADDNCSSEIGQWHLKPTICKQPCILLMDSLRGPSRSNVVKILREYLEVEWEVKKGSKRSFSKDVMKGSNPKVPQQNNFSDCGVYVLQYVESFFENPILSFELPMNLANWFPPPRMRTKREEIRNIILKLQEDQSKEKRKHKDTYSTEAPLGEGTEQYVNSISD

| SMILES | inhibition |
| --- | --- |
| Brc1ccc(-c2noc(-c3ccccc3)n2)o1 | -29.7% (inactive) |
| COc1cc(C(=O)NCC2(c3ccccc3)CCCC2)ccc1OC(C)C | 2.81% (inactive) |
| Oc1c(C=Nc2cccc3nsnc23)ccc2ccccc12 | 94.6% (active) |
| O=c1[nH]c(CN2CCOCC2)nc2cc(Cl)ccc12 | 0.886% (inactive) |
| O=C(COc1ccc2oc3c(c2c1)CCCC3)Nc1ccccn1 | 56.4% (active) |
| CC(=NCc1ccco1)c1c(C(F)(F)F)[nH]n(-c2nc3ccccc3s2)c1=O | 97.8% (active) |
| O=C(CCCN1C(=O)c2ccccc2C1=O)Oc1ccc(Cl)cc1 | 1.14% (inactive) |
| O=C(N/N=C/c1cccnc1)c1cc2ccccc2cc1O | 54.6% (active) |
| Cc1cccc(C(=O)OCC(=O)Nc2ccc(F)cc2)c1 | -14% (inactive) |
| CCCCCc1ccc(-c2ccc(OCC)cc2)nc1 | -5.2% (inactive) |
| CCOc1cc(/C=C2\SC(N3CCCC(C)C3)=NC2=O)ccc1O (centres undefined) | 11.9% (inactive) |
| Cc1ccccc1C(=O)Nc1ccc(N2CCCCCC2)cc1 | 72.7% (active) |
| O=C(Nc1cccc(O)c1)c1ccc(C(=O)c2ccccc2)o1 | 2.68% (inactive) |
| CC(=O)c1c(C)[nH]c(C(=O)OCC(=O)NCCC(C)C)c1C | -9.8% (inactive) |
| Fc1ccc(COc2cccc(-c3n[nH]c(=S)o3)c2)cc1 | -20.2% (inactive) |
| Oc1ccc(Br)cc1/C=N/Nc1ccccn1 | 14.9% (inactive) |
| CCOc1ncccc1C(=O)Nc1ccc(S(=O)(=O)Nc2nc(C)cc(C)n2)cc1 | -19.1% (inactive) |
| CCCCCCSc1ccc(-c2nc3ccc(Cl)cn3c2NCc2ccccc2)cc1 | -0.449% (inactive) |
| O=C(/C=C/c1cnc2ccccc2n1)NC1CCCCCC1 | -2.57% (inactive) |
| O=C(CSc1nn(-c2ccc(F)cc2)c(=S)s1)NC1CCS(=O)(=O)C1 (centres undefined) | -6.03% (inactive) |
| COC(=O)c1ccc(NCC(=O)N2CCCCCC2)cc1 | -9.61% (inactive) |
| CC1(C)CC(=O)C2=C(C1)NCN(CCCN1CCOCC1)C2 | 1.73% (inactive) |
| Cc1ccc(C(=O)O/N=C(\N)c2ccccn2)cc1Cl | 94.1% (active) |
| CCCCC(CC)CNC(=O)C(=O)C1C(=O)Nc2ccccc21 (centres undefined) | -18.1% (inactive) |
| O=C(Nc1c2c(nn1-c1cccc(Cl)c1)CS(=O)(=O)C2)c1cccs1 | -6.08% (inactive) |

| SMILES | inhibition |
| --- | --- |
| Cc1ccc(S(=O)(=O)N(c2cccc(C)c2)C2CCS(=O)(=O)C2)cc1 (centres undefined) | 7.06% (inactive) |
| FC(F)(F)c1ccnc(Oc2ccc(C3=NCCS3)cc2)c1 | 74.8% (active) |
| CC(OC(=O)CNS(=O)(=O)/C=C/c1ccccc1)C(=O)Nc1ccc(S(=O)(=O)N2CCCC2)cc1 (centres undefined) | 1.69% (inactive) |
| COc1ccc(CCNC(=O)COC(=O)Cc2ccccc2F)cc1 | 0.819% (inactive) |
| Cn1cccc1C(=O)OCC(=O)NCCc1ccccc1 | 2.46% (inactive) |
| Cc1[nH]n(C(N)=S)c(=O)c1N=Nc1ccc(Cl)cc1Cl | 96.1% (active) |
| Cc1c(C(=O)NCCN(C)C)oc2ccc(S(=O)(=O)N3CCCC3)cc12 | 4.61% (inactive) |
| CC(C)Cc1cc(C(=O)NCCc2ccccc2)no1 | 13% (inactive) |
| CC(C)C(=O)NCc1cc(-c2ccc(Cl)cc2)no1 | -26.7% (inactive) |
| O=C(c1cnn2ccccc12)N1CCc2ccccc21 | 51% (active) |
| Cc1nonc1NC(=O)c1oc2ccccc2c1C | 2.56% (inactive) |
| COC(=O)c1ccc(/C=C/c2c(-c3ccc(OC)cc3)sc3ccccc23)cc1 | 17.2% (inactive) |
| CNC(=S)N1N=C(c2ccccc2)CC1c1ccc(Br)cc1 (centres undefined) | -4.9% (inactive) |
| COc1ccc(/C=C2\CCc3ccccc3C2=O)c(OC)c1OC | -14.7% (inactive) |
| CC(=O)c1cc2c(cc1N)OCO2 | 1.73% (inactive) |
| COc1ccccc1NC(=O)CSc1nnc(-c2ccoc2C)n1CCc1ccccc1 | -3.86% (inactive) |
| CCCOc1ccc(C(=O)NCCc2ccccc2)cc1 | 76.4% (active) |
| Oc1ccc(C2Nc3cccc4cccc(c34)N2)cc1 | 15.2% (inactive) |
| O=C(Cn1c(=S)nc2ccccn21)N1CCc2ccccc2C1 | -12.6% (inactive) |
| CS(=O)(=O)c1ccc2nc(NC(=O)c3ccc(Cl)nc3)sc2c1 | 0.381% (inactive) |
| CC(C)(C)c1cc(C(=O)N/N=C/c2ccc([N+](=O)[O-])s2)n[nH]1 | 35.9% (inactive) |
| CCCC(=O)N(CCN1CCOCC1)c1nc2ccc(OCC)cc2s1 | -4.24% (inactive) |
| CCOC(=O)C1C(c2ccc(OC)c(OC)c2)c2c([nH][nH]c2=O)CC1(C)O (centres undefined) | -17.3% (inactive) |
| O=C(Nc1nnc(SCc2ccccc2)s1)c1ccco1 | 63% (active) |
| O=C(Nc1ccc(Cl)cc1)Nc1ccc(C(=O)N2CCOCC2)cc1 | -8.3% (inactive) |

| SMILES | inhibition |
| --- | --- |
| CC(C)OC(=O)C(C#N)c1nc2ccccc2nc1N1CCN(Cc2ccccc2)CC1 (centres undefined) | 6.5% (inactive) |
| COC(=O)c1sc(NC(=S)NC(=O)c2ccc(C)cc2)nc1C | -20% (inactive) |
| O=C(NCC1CCCO1)c1ccc(S(=O)(=O)Nc2ccc(F)cc2)cc1 (centres undefined) | -0.148% (inactive) |
| CC(CO)(CO)NC(=O)c1ccc(=O)[nH]n1 | -1.98% (inactive) |
| COc1cccc(-c2ccc3c(c2)S(=O)(=O)c2cccc(C(=O)O)c2C3=O)c1OC | -1.89% (inactive) |
| CCc1ccc(C(=O)COC(=O)c2ccco2)cc1 | 66.8% (active) |
| CC(=O)Oc1ccc2c(c1)C(=O)c1ccccc1C2=O | 55% (active) |
| COc1cc(C(=O)OC2CCOC2=O)c([N+](=O)[O-])cc1OC (centres undefined) | -15.4% (inactive) |
| COc1ccc(-c2csc(Cc3nc(O)cs3)n2)cc1 | 25.6% (inactive) |
| O=C(/C=C/c1ccc2c(c1)OCO2)NCc1ccc(F)cc1 | 1.24% (inactive) |
| COC(=O)c1c(CCl)noc1C(=O)NC(C)C | 15.8% (inactive) |
| CCCCN(CC)CCNC(=O)CCNC(=O)Cn1ccc2ccccc2c1=O | -9.66% (inactive) |
| Cc1nc(-c2ccc([N+](=O)[O-])cc2)c(-c2ccccc2)o1 | -20.8% (inactive) |
| COC(=O)C1=C(C)N(C)C(=S)NC1c1cc(OC)ccc1OC (centres undefined) | 6.54% (inactive) |
| O=[N+]([O-])c1ccc(N/N=C/c2ccccc2)cc1 | 0.552% (inactive) |
| O=C(Nc1ccccc1Cl)Nc1cccc2cccnc12 | 58.1% (active) |
| O=C(NCc1ccco1)C(c1ccncc1)N(C(=O)Cn1nnc2ccccc21)c1ccccc1 (centres undefined) | -7.82% (inactive) |
| COc1c(Cl)cc(C(=O)Nc2ccc(Cl)cn2)cc1Cl | 23.4% (inactive) |
| Cc1ccc(/C=N/NC(=S)NC2CCCCC2)o1 | -24.3% (inactive) |
| O=C(O)CC/C(=C\c1cc2c(cc1Br)OCO2)c1nc2ccccc2s1 | -4.31% (inactive) |
| COc1ccc(OCC(=O)NN2Cc3ccccc3C2=N)cc1 | -3.36% (inactive) |
| CCn1nc(C)c(CN2CCN(Cc3ccc(OC)c(C)c3C)C(CCO)C2)c1C (centres undefined) | -13.1% (inactive) |
| COc1ccccc1N=C(C)C1=C(O)COC1=O | -35% (inactive) |
| N/C(=N\OC(=O)c1ccc2c(c1)OCO2)c1ccc(Br)cc1 | 46% (inactive) |
| CCC(CO)Oc1cc(NC(=O)c2cccc(F)c2)c2ncn(C(C)C)c2c1 (centres undefined) | -22.5% (inactive) |

| SMILES | inhibition |
| --- | --- |
| CCOC(=O)N1CCC(NC(=O)c2cnn3ccccc23)CC1 | 3.17% (inactive) |
| Cc1nc2ccccc2c(=O)n1-c1ccc(F)c(NC(=O)c2cccs2)c1 | 1.23% (inactive) |
| COc1cccc(-c2nc3cc(C)ccc3o2)c1 | 97.8% (active) |
| O=C(Nc1nnc(CCOCCOCCc2nnc(NC(=O)c3ccco3)s2)s1)c1ccco1 | 14.7% (inactive) |
| CC(C)[C@H](NC(=O)N1CC(=O)Nc2ccccc21)C(=O)N[C@@H](Cc1c[nH]c2ccccc12)C(=O)O | -5.26% (inactive) |
| O=C(COC(=O)Cn1[nH]c(=O)c2ccccc2c1=O)Nc1ncc(Cl)cc1Cl | -4.87% (inactive) |
| COc1cccc2sc(Nc3nc(C)c(C(C)=O)s3)nc12 | 87.8% (active) |
| COc1ccc(NC(=O)CS(=O)(=O)c2ccccc2)cc1 | 13.2% (inactive) |
| CN(C)/C=C(\C#N)C(=O)c1cccnc1Oc1cccc(F)c1 | -2.99% (inactive) |
| O=C(Nc1ccn(Cc2ccccc2F)n1)c1ccc(COc2ccc(Cl)cc2Cl)o1 | 25.5% (inactive) |
| O=C(N/N=C/c1ccsc1)c1cc(O)cc(O)c1 | 3.66% (inactive) |
| OCCNc1nc(Nc2ccc(Cl)c(Cl)c2)nc2ccccc12 | 13.5% (inactive) |
| S=c1[nH]nc(-c2cc(-c3ccsc3)n[nH]2)n1-c1ccccc1 | -13.8% (inactive) |
| O=C(Nc1ccccc1F)c1ccc2c(c1)OCO2 | 71.4% (active) |
| COCCCNC(=O)Cn1c(=O)n(Cc2ccccc2Cl)c(=O)c2cc(OC)c(OC)cc21 | -8.65% (inactive) |
| Cc1occc1C(=O)Nc1cccc(Cn2cccn2)c1 | -1.37% (inactive) |
| Cc1cccc(NC(=O)c2cccnc2Cl)n1 | 24.9% (inactive) |
| O=C(Nc1ccc(Cl)cn1)c1ccc2c(c1)OCCO2 | 76.8% (active) |
| O=C(NCc1ccccc1CN1CCCC1)c1cccc(S(=O)(=O)Nc2ccc(F)cc2)c1 | 18.3% (inactive) |
| CCCc1cc(C(=O)Nc2ccc(Cl)cn2)cs1 | 86.5% (active) |
| Clc1ccc(-c2cc(-c3ccccn3)on2)c(Cl)c1 | 95.1% (active) |
| O=C(Nc1ccncc1)c1cc2ccccc2o1 | 63.5% (active) |
| O=C(Nc1nnc(C2CC2)s1)c1cc(Cl)sc1Cl | 4.15% (inactive) |
| Cc1ccc(/C(N)=N/OC(=O)COc2ccc(Cl)c(C)c2)cc1 | -9.12% (inactive) |

Reference: PubChem BioAssay AID2599 (Sanford-Burnham Center for Chemical Genomics, 2010)
